Source: PubChem BioAssay (National Center for Advancing Translational Sciences (NCATS))
Rows were chosen to be rich in hits. Some 21% of all compounds tested hit in one or more screens of this group.
DRD3 antagonist: qHTS of D3 Dopamine Receptor Antagonist: qHTS | D(3) dopamine receptor (Homo sapiens), P35462 | D3R cells, DiscoveRx beta-arrestin luminescence, antagonist mode; stronger effect = lower value | max response, negative = inhibition, % | 360,000 tested, 2.5% active; in the data active = max response below about -50%; inconclusive = no clear call, values can overlap the other calls; note: % is set by controls: 0 for no effect and ±100 for the full control effect
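Cells expressing the human receptor were seeded at 1500 cells/well, incubated overnight at 37 degrees C in 5% CO2, then exposed to library compounds with dopamine controls for 90 minutes at 37 degrees C before luminescent detection.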
DT40 TDP1 CPT: qHTS for Inhibitors of human tyrosyl-DNA phosphodiesterase 1 (TDP1): qHTS in cells in presence of CPT; chicken DT40 Tdp1-/-;hTDP1 cells + 20 nM CPT, ATP luminescence, 48 h; 420,000 tested, 12% active; Potency, µM (series often up to 46.2 µM), for inactives: at the top dose activity change, negative = growth inhibition, hits mostly inhibitors; AID 686979, 2013; note: potency is the fitted concentration of half-maximal effect; % is set by controls: 0 for no effect and ±100 for the full control effect; nearly all actives have a fitted effect of over 55% in size
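Chicken DT40 Tdp1-/- cells complemented with human TDP1, 400 cells/well, exposed to compounds plus 20 nM camptothecin for at least 48 h at 37 C; viability read as ATP content by CellTiter-Glo luminescence.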
D3 ag: qHTS of D3 Dopamine Receptor Agonist: qHTS; D(3) dopamine receptor (Homo sapiens), P35462; D3R DiscoveRx beta-arrestin cells, luminescence, 90 min; max activation, %; 410,000 tested, 0.58% active; AID 652048, 2013; in the data active = max activation above about 30%; note: 0% is about no effect
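Cells at 1500/well, incubated overnight, then treated with pinned compounds (dopamine as control) for 90 min at 37 degrees C. DiscoveRx reagent added for 30 - 60 minutes at room temperature; luminescence read.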
TDP1 cell noCPT: qHTS for Inhibitors of human tyrosyl-DNA phosphodiesterase 1 (TDP1): qHTS in cells in absence of CPT. DT40 Tdp1-/- hTDP1 cells, no CPT, ATP luminescence, 48 h. AID 686978, 2013. Potency, µM (series often up to 46.2 µM), without a hit: top-dose activity change, negative = growth inhibition, most hits filed as inhibitors. 420,000 tested, 15% active; note: potency is the fitted concentration of half-maximal effect; % is set by controls: 0 for no effect and ±100 for the full control effect; nearly all actives have a fitted effect of over 55% in size
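Growth kinetics read by CellTiter-Glo luminescence after ≥48 hr at 37 °C. Cells: DT40 Tdp1-/- stably carrying human TDP1, 400 per well, compound exposure in the absence of CPT (DMSO vehicle).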
IL1B secr inh: qHTS for Inhibitors of Inflammasome Signaling: IL-1-beta AlphaLISA Primary Screen. THP-1 LPS/ATP IL-1B secretion, AlphaLISA, 16 h; stronger effect = lower value. activity change, % at 57.5 µM. 360,000 tested, 4.7% active; in the data active = activity change below about -50%; inconclusive = mostly about -30% to -49%; note: % is set by controls: 0 for no effect and ±100 for the full control effect
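THP-1 cells pretreated 1 hr with compounds (up to 57.5 uM final), then stimulated with LPS (250 ng/mL final) plus ATP (1.25 mM final); secreted IL-1B measured by AlphaLISA after 16 hr, decreased signal indicating inhibition.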
ClpP mod: qHTS Assay for Activators of ClpP. ATP-dependent Clp protease proteolytic subunit (Bacillus subtilis (strain 168)), P80244. purified B. subtilis ClpP, FRET peptide cleavage, 20 min. Potency, µM (series often up to 57.5 µM), for inactives: at the highest dose activity change, negative = active. 340,000 tested, 1.9% active. AID 651965, 2013; active = well fitted falling curve with a large enough effect; inconclusive = small, poorly fitted or top-dose-only effect; inactive = no such curve, though single readings can be large or run the other way; note: potency is the fitted concentration of half-maximal effect; the source files actives as falling curves though it sought activators and does not explain the sign; nearly all actives have a fitted effect of over 65% in size
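FRET quenching reversal measured ClpP activation: 10 microg/mL B. subtilis ClpP at pH 8 with the FRET-FV decapeptide, read at 430 nm after 320 nm excitation. The 20-min minus 0-min signal was scaled between DMSO/no-enzyme wells and ADEP (5.8 microM final).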
Active calls of the source: *; ? = inconclusive; nt = no result shown; [ ] = another dose, or the depositor's remark. Unless noted, calls come from the whole dose curve; as a rule, active = well fitted inhibition curve with a large enough effect; inconclusive = small, poorly fitted or top-dose-only effect; inactive = flat fitted curve, though single readings scatter.

SMILES	DRD3 antagonist	DT40 TDP1 CPT	D3 ag	TDP1 cell noCPT	IL1B secr inh	ClpP mod
COc1ccc(NC(=O)c2cc(-c3cc(C)c(C)cc3O)n[nH]2)c(OC)c1	3	0%	-12	?	4	0%
COc1ccc(NC(=S)NC(=O)c2cncc(Br)c2)cc1	0	8%	-20	?	nt	nt
CCC(C)[C@H](NC(=O)OC(C)(C)C)C(=O)NCC1CCC(C(=O)N[C@@H](Cc2ccccc2)C(=O)O)CC1 (stereo partly drawn)	-13	10%	-1	20%	0	-1%
c1cnc2c(C3NCCc4c3[nH]c3ccccc43)cccc2c1 (stereo not drawn)	-87*	?	-59	?	?	-3%
COc1ccc(CN2CCC[C@]3(N[C@H](c4ccccc4)[C@@H]4C(=O)N(Cc5ccccc5)C(=O)[C@@H]43)C2=O)cc1	-3	?	-8	18µM*	-3	-1%
COc1cccc(NC(=O)c2ccc(CNS(=O)(=O)c3ccc4c(c3)C(C)(C)C(=O)N4C)cc2)c1	nt	?	10	23µM*	nt	0%
CCOc1ccc(CNC(=S)N/N=C\c2ccc([N+](=O)[O-])cc2)cc1	-27	16µM*	-3	8.2µM*	-2	-5%
Cc1cc(Br)cn2c(Cc3ccsc3)c(C(C)(C)C)nc12	14	?	9	26µM*	12	-19%
COc1ccccc1OC[C@H](O)CO	7	3%	4	1%	-7	-2%
C=CC[n+]1c(/C=C/c2ccc(OC(C)=O)c(OC)c2)ccc2ccccc21	2	7.3µM*	0	12µM*	-99*	-1%
O=C(O)c1ccc(N=Cc2c(O)ccc3ccccc23)cc1	-11	0%	6	-21%	8	nt
COc1ccc(-c2cc(NC(C)=O)c3ncc(-c4ccc(F)cc4)n3c2)cc1OC	0	23µM*	6	15µM*	-18	-18%
O=C(Nc1c(C(=O)Nc2ccc(F)cc2)oc2ccccc12)c1cc2ccccc2o1	nt	?	8	18µM*	nt	?
COc1ccc(CN(C(=O)c2cc(=O)c3ccccc3o2)C2CCS(=O)(=O)C2)cc1 (stereo not drawn)	3	-2%	5	4%	37	0%
COc1ccc(Cl)cc1C(=O)NNC(=O)COC(=O)CCN=C1NS(=O)(=O)c2ccccc21	-108*	0%	-65	-19%	2	2%
CC(=O)Nc1ccc2c(c1)CCc1ccccc1-2	6	11%	-14	-2%	13	nt
COc1ccc(NC(=O)c2ccc(-n3cncn3)c([N+](=O)[O-])c2)cc1OC	-15	-18%	-2	-27%	-9	-4%
N#Cc1c(-c2ccccc2)ccn(Cc2ccc(Cl)cc2)c1=O	-3	?	5	?	-5	-22%
S=c1[nH]nc(Cc2noc3ccccc23)n1-c1ccccc1	-19	?	-1	?	-19	-3%
Cc1cc(C)n2c(Nc3ccc4c(c3)OCCO4)c(C(C)C)nc2n1	72	8.2µM*	5	5.8µM*	89	1%
CSc1ccccc1OCc1cc(C(=O)N2CCN(c3ccccc3)CC2C)no1 (stereo not drawn)	2	?	7	?	11	1%
COc1ccccc1N1CCN(C(=O)c2ccc(C(C)(C)C)cc2)CC1	-22	4.6µM*	-9	5.8µM*	-11	1%
CSc1ccccc1OCc1cc(C(=O)NCCN2CCCC(O)C2)no1 (stereo not drawn)	-24	2%	-11	-13%	1	28µM*
CCCC(CC)Sc1nc2c([nH]1)c(=S)n(C)c(=O)n2C (stereo not drawn)	-1	3.7µM*	5	3.7µM*	35	-7%
Cc1ccccc1-c1nc(CN2CCC(C(=O)NCCN3CCOCC3)CC2)c(C)o1	3	8%	-5	2%	-7	3%
SMILES	DRD3 antagonist	DT40 TDP1 CPT	D3 ag	TDP1 cell noCPT	IL1B secr inh	ClpP mod
COc1cccc(/C=N/n2nnnc2N)c1OCc1ccccc1Cl	-17	-3%	5	-16%	10	?
COC(=O)c1cc(Cl)c(NC(=O)c2cc(OC)c(OC)c(OC)c2)cc1OC	33	-3%	41*	-20%	-3	-27%
N#Cc1cccc(S(=O)(=O)N2CCN(S(=O)(=O)c3ccc4c(c3)OCCO4)CC2)c1	nt	11%	nt	-1%	nt	-4%
Cc1ccc(C(=O)N2CC(C)OC(C)C2)cc1S(=O)(=O)N1CCCCC1 (stereo not drawn)	14	?	-2	?	0	2%
Cc1ccc(CNC(=O)CN(C)S(=O)(=O)c2ccc(F)cc2)cc1	15	-12%	1	-20%	-12	0%
N#C/C(=N/Nc1ccc(OC(F)(F)F)cc1)C(N)=S	10	2.3µM*	18	1.6µM*	-64*	0%
Cc1ccc(-c2noc(CN(C(=O)COc3cc(C)cc(C)c3C)C(C)C)n2)cc1	nt	23µM*	7	?	nt	-5%
Cc1ccc(-n2nc(-c3ccccc3)c3cnc4cc5c(cc4c32)OCO5)cc1C	nt	-10%	-15	-20%	nt	-2%
O=C(c1c[nH]c2ccccc12)N1CCN(Cc2ccccc2)CC1	-15	-26%	-11	-12%	-21	-2%
CCN1C(=O)[C@H]2[C@@H](c3ccc(OC)cc3)N[C@]3(CCCN(Cc4ccc(Br)cc4)C3=O)[C@H]2C1=O	-17	-8%	5	26µM*	33	2%
CCn1cc(/C=C(\NC(=O)c2ccc(C)cc2)C(=O)NCCCn2ccnc2)c2ccccc21	nt	?	-14	21µM*	nt	-4%
CCOc1ccc(-c2cnc3cccnn23)cc1	14	-30%	3	-21%	9	-5%
Cc1cc(N2CCN(C(=O)c3cccs3)CC2)c(F)cc1[N+](=O)[O-]	7	10µM*	5	5.2µM*	-5	0%
CC(C)(CCc1ccccn1)C(=O)C(CCc1ccccn1)CCc1ccccn1	23	?	6	?	-55*	1%
CCCCn1c(-c2ccc(Cl)c(Cl)c2)nc2cc3[nH]c(=O)c(C(C)C)nc3cc21	12	?	10	?	35	4%
OCCCn1c(C2CCCN2c2nc(-c3ccc(F)cc3)cs2)nc2cc(Cl)c(Cl)cc21 (stereo not drawn)	-56*	?	-44	16µM*	-9	-1%
CCOC(=O)C1CCCN(S(=O)(=O)c2cc(C(=O)OC)n(C)c2)C1 (stereo not drawn)	32	16µM*	9	16µM*	20	1%
